An excerpt weighted towards active compounds, which were near 1.9% of everything screened.
BRCA1 expr act: BRCA1 expression activation; MCF7-BRCA1-FFLuc reporter, luminescence, 48 h; response scale: scaled: vehicle 0%, 10 µM genistein 100%; Potency, µM (doses to about 46.1 µM), inactives show top-dose activation, hits mostly activators; 380,000 tested, 1.1% active; AID 624202; also: potency is read from the fitted curve at half-maximal effect; nearly all actives have a fitted effect of over 80% in size
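Luminescence from a BRCA1-driven firefly luciferase in MCF7 cells was read after 48 h compound exposure at 37 C. Data normalized against DMSO and a 10microM genistein activation control, then curve-fitted across the titration.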
NPSR antagonist: blocks cAMP signaling of the human neuropeptide S receptor; CHO-NPSR cells, cAMP TR-FRET, antagonist mode; Potency, µM (highest dose often 38.3 µM), without a hit: at the top dose activity change, negative = inhibition, most hits filed as inhibitors; Q6W5P4; 220,000 tested, 1% active; also: potency is read from the fitted curve at half-maximal effect; % is scaled to controls: 0 for no effect and ±100 for the full control effect; nearly all actives have a fitted effect of over 50% in size
Target sequence (Q6W5P4 whole entry, looked up): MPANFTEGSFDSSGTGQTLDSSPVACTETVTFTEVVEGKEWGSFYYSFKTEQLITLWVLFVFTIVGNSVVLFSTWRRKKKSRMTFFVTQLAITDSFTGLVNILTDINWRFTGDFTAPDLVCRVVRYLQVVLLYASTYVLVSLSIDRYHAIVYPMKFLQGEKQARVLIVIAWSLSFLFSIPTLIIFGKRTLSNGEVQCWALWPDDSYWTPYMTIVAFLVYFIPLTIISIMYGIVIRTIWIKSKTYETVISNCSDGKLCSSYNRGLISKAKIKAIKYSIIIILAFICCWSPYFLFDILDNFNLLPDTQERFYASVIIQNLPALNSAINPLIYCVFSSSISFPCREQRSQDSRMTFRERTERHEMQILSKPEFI
RXFP1 antag: RXFP1 (human) relaxin receptor antagonism. Q9HBX9. HEK293-RXFP1, relaxin-stimulated cAMP HTRF, 30 min; stronger effect = lower value. activity change, negative = inhibition, % at 57.5 µM. 350,000 tested, 0.59% active. AID 1259400;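 active = activity change of -60% or lower, but not beyond a set lower limit; inconclusive = change between -60% and -40%, or beyond the set limit; inactive = change above -40%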; also: % is scaled to controls: 0 for no effect and ±100 for the full control effect
IL-2 act: IL-2 activation; activation, % (series mostly up to about 46 µM); AID 652025; 360,000 tested, 0.065% active; IL-2 activation reporter assay, cell-based qHTS; stimulated with anti-CD3/CD4/CD28 beads; in transgenic mouse T cells; in the data active = activation above about 50%; inconclusive = mostly about 30% to 49%; also: 0% is about no effect
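Readout is EGFP and DsRed signal by fluorescent plate cytometry after 18 h at 37 degrees C. Transgenic mouse T cells (750/well) received compound for 60 min before bead stimulation (anti-CD3, anti-CD4, anti-CD28); memory T cells served as non-tolerant control.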
Giardia kill: kills Giardia lamblia | Giardia lamblia trophozoite viability | activity change, % at 7.66 µM, hits read low | AID 540267 | 340,000 tested, 0.15% active; in the data active = activity change below about -80%; inconclusive = between about -30% and that limit;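 also: parasites exposed to compound for two days anaerobically before the ATP read; % is scaled to controls: 0 for no effect and ±100 for the full control effect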
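Giardia lamblia trophozoites (100 cells/well) were incubated with compounds for 48 h at 37 deg C under anaerobic conditions. Viability was read as ATP content by one-step luminescence after 15-30 min at room temperature.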
RXFP1 agonist: agonists of human relaxin receptor RXFP1; Q9HBX9; HEK293T-RXFP1 cAMP TR-FRET, 30 min; response scale: percent of porcine relaxin response, buffer zero; Potency, µM (titrated, usually from 57.5 µM), inactives show at the top dose activation, most hits filed as activators; 370,000 tested, 0.3% active; also: potency is read from the fitted curve at half-maximal effect; % is scaled to controls: 0 for no effect and ±100 for the full control effect; nearly all actives have a fitted effect of over 60% in size
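cAMP rise read by TR-FRET after 30 min, 37C compound exposure (up to 58 uM) in RXFP1-transfected HEK293 cells with Ro 20174 present. EC50 from Hill-equation fits, with 29 nM porcine relaxin as 100% and buffer as basal.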
Numbers without * were called inactive; ? = inconclusive; . = not tested or not shown; ! = repeats disagree; [ ] = remark or other dose. Unless noted, calls follow the shape of the dose curve; as a rule, active = well fitted curve in the direction sought with a large enough effect; inconclusive = small, poorly fitted or top-dose-only effect, or another doubt; inactive = no such curve, though single readings can be large; an effect the other way counts as inactive or inconclusive.

SMILES	BRCA1 expr act	NPSR antagonist	RXFP1 antag	IL-2 act	Giardia kill	RXFP1 agonist
O=C(CNC(=O)c1ccccc1)OCC(=O)c1cccc2ccccc12	2.9%	.	.	.	6.2	.
CC(=O)c1sc(NC(=O)c2c(F)cccc2F)nc1-c1ccccc1	23.1%	-25.2%	-3.0	-1.3	-18.5	0.1%
O=C(Nc1nnc([C@@H]2C[C@H](O)[C@@H](CO)O2)s1)Nc1ccccc1F	6.31µM*	.	.	-0.6	.	.
CCOC(=O)c1ccc(-c2ccc3c(c2)CCC3)nc1C	10µM*	.	2.8	0.0	-4.4	0.1%
Cc1cc(C)c(S(=O)(=O)NCC(c2ccc(N(C)C)cc2)N2CCc3ccccc32)c(C)c1 (stereo not given)	.	.	-4.9	.	.	4.3%
Clc1cccc2sc(N3CCOCC3)nc12	15.8µM*	.	10.5	4.6	-16.0	.
CC(C)(C)C(=O)Nc1cc2nn(-c3ccccc3)nc2cc1Cl	-108.8%	-21.8%[46.1 µM]	-4.0	-1.6	-92.9*	12.3%
CCOC(=O)c1c(NC(C)=O)c2c3c(sc2n1Cc1cc(C)ccc1C)CCCC3	.	.	9.2	.	.	3.9%
Cc1cccc(-c2ccc3ncnc(N(C)Cc4ccco4)c3c2)c1	.	.	.	.	.	2.0%
CCOC(=O)/C(C#N)=C\C=C1C=CN(C)C=C1	3.98µM*	12.6µM*	-11.8	6.0	-6.2	-2.1%
CNC(=O)[C@H]1O[C@@H](n2cnc3c(NCc4cccc(I)c4)ncnc32)[C@H](O)[C@@H]1O	8.5%	.	.	-0.4	-16.6	15.8µM*
Cc1cc(Cl)c2oc(C(=O)N(C)C3CCOC3)c(C)c2c1 (stereo not given)	2.51µM*	.	26.8	-4.3	-12.7	1.4%
O=C(Nc1ccc2c(c1)CCC2)c1cnccn1	3.55µM*	-2.4%[46.1 µM]	4.7	-0.7	1.3	-0.9%
CC(=O)Nc1nc(C)c(C(C)=O)s1	-28.6%	5.3%[46.1 µM]	3.2	1.1	-3.0	19.5%
CCCCN1C(=O)C(=O)N(CC(=O)N2CCN(c3ccccc3)CC2)C1=O	6.7%	.	-7.9	11.0	-12.3	0.0%
CCOCCCNC(=O)c1ccc(Cn2c(=S)[nH]c3c([nH]c4ccc(OC)cc43)c2=O)cc1	-1.2%	6.9%	-36.0	0.0	29.7	1.7%
CCc1ccc(CNC(=O)C2CCN(C(=O)N3CC(CC)Oc4ccc(C)cc43)CC2)cc1 (stereo not given)	.	.	-68.0*	.	.	-0.5%
CCOc1ccc(C(=O)Nc2ccc(-c3nc4cc(CC)ccc4o3)cc2)cc1	.	.	-13.5	.	.	2.6%
CCOC(=O)c1ccc(NC(=S)Nc2ccc(C)cc2)cc1	12.6µM*	-19.3%	-19.6	-0.2	16.1	0.5%
O=C(CSCc1ccccc1F)NCc1ccccc1	7.08µM*	4.4%	-5.4	0.2	4.5	2.2%
Cc1ccc(NC(=O)c2nc(S(=O)(=O)Cc3ccccc3)ncc2Cl)cc1	-104.8%	.	-84.7*	-5.8	-1.9	1.4%
CCOC(=O)c1cc2c(nc1N)CCCC2	0.7%	3.3%	-3.9	-4.8	-26.9	-5.9%
COc1ccc(CCC(=O)NO)cc1	-5.5%	.	.	.	.	.
CCOc1ccc(CNC(=O)c2ccc(NC(=O)N3CCSc4ncccc43)cc2)cc1OC	.	.	-19.5	.	.	0.8%
O=C(Nc1ccc(N2CCN(C(=O)c3ccc(Cl)cc3)CC2)cc1)c1ccc([N+](=O)[O-])o1	-89.1%	-42.1%	2.5	0.3	-86.8*	-1.1%
SMILES	BRCA1 expr act	NPSR antagonist	RXFP1 antag	IL-2 act	Giardia kill	RXFP1 agonist
COc1ccc2oc(C(=O)NCCC(C)C)c(C)c2c1	7.08µM*	-21.6%	-9.9	1.0	-20.1	3.3%
O=C(Nc1ccc(N2CCCCC2)cc1)c1ccc([N+](=O)[O-])o1	-68.4%	.	-7.5	-4.4	-85.1*	-4.2%
Oc1ccc(N=Nc2cccc(C(F)(F)F)c2)cc1C=Nc1ccc(N2CCOCC2)cc1	-31.9%	7.94µM*	-35.2	0.5	-9.7	0.6%
CC(C)(C)OC(=O)N1CCN(c2nc(-c3cccs3)nc3ccccc23)CC1	1.6%	.	.	.	-29.5	.
CCOC(=O)COc1cc(C)c(Cl)cc1C(=O)c1ccn2nc(-c3ccc(OC)cc3)cc2n1	-14.6%	.	.	.	.	-0.3%
CC(=O)O[C@H](C)OC(=O)[C@@H](C)c1ccc(-c2ccccc2)c(F)c1	.	.	-21.6	.	.	.
Ic1ccc(Nc2nc(NCCN3CCOCC3)nc(N3CCOCC3)n2)cc1	-43.2%	.	.	.	.	.
C(=N\Nc1nc(Nc2ccccc2)nc(Nc2ccccc2)n1)/c1ccncc1	-11.6%	2.7%	-60.9*	-0.9	1.7	-1.0%
O=C(NCc1ccccc1)c1nc(S(=O)(=O)Cc2ccc(F)cc2)ncc1Cl	.	.	-116.1*	.	.	-0.2%
CCOc1ccc(NC(=O)c2nc(S(=O)(=O)Cc3ccccc3C)ncc2Cl)cc1	0.0%	.	.	.	.	.
COc1ccc(Oc2c(Cl)cnn(-c3ccc(Cl)c(Cl)c3)c2=O)cc1	-59.1%	10µM*	-20.2	-0.5	10.9	3.1%
O=[N+]([O-])c1ccc(C=CC=Cc2ccccc2)cc1	?	.	-8.2	28.4	.	.
Cc1ccc(C2=NC(C)(C)N=C2SCC(=O)Nc2ccc(Cl)cc2)cc1	-53.0%	-29.6%[46.1 µM]	-64.2*	-2.4	-3.3	-0.1%
O=C(Nc1ccncc1)c1cnn2c1NC(=C1CC1)C=C2C(F)F	12.9%	.	.	.	.	.
CCC(C)Cn1cnc2c(SCc3ccccc3F)nc(N)nc21 (stereo not given)	12.8%	.	-8.7	-0.9	-5.4	.
CCCN1CNc2c(c(=O)[nH]c(=S)n2CCc2ccccc2Cl)C1	32.3%	.	.	.	15.7	.
CC(C)(C)c1ccc(OCC(=O)N(Cc2ccco2)Cc2ccccc2F)cc1	.	.	-94.9*	.	.	-3.9%
Cc1ccnc(NC(=O)Nc2cccc(F)c2)n1	1µM*	1.2%	-4.7	-1.6	-6.1	-1.1%
O=C(NC1CCC(O)CC1)c1ccc(-c2ccc(Cl)cc2)o1 (stereo not given)	?	.	-7.2	-1.1	-3.8	0.4%
CS(=O)(=O)c1ccccc1-c1nnc(NC(=O)c2cccc(N3C(=O)CCC3=O)c2)o1	2.8%	.	-76.4*	0.1	8.2	-0.5%
COc1ccc(Cn2nnnc2C(c2ccccc2)N2CCN(c3ccccc3)CC2)cc1 (stereo not given)	3.0%	.	.	.	5.8	.
Cc1cccc(/C(N)=N/OC(=O)C23CC4CC(CC(C4)C2)C3)c1	10µM*	-13.6%	13.5	-0.1	-7.4	0.4%
CCc1ccc(C(=O)NC2CCCCC2)s1	3.55µM*	3.9%[46.1 µM]	-14.9	-2.6	-9.2	-0.5%
O=C(NCC(c1cccnc1)N1CCN(Cc2ccccc2)CC1)C(=O)Nc1ccc(Cl)cc1 (stereo not given)	.	.	-23.8	.	.	-3.1%
O=c1/c(=C\c2cccnc2)sc2nc3ccccc3n12	12.6µM*	-8.8%[46.1 µM]	5.9	0.1	-19.2	-0.1%

Source: PubChem BioAssay
